Counter-ions that a name gives are not always drawn.
Experiments:
Settings in all cases: compound concentration in added solution (µM; 5 µl added to 20 µl cells): 10; 18 h
A431 [1] = test: LBPA endosome anti-LBPA integrated intensity (sum per cell), Z-score; higher = more LBPA staining
In short: (§1)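 HeLa MZ or A431 cells were plated at 3,500 per well in 20 µl over 5 µl of 10 µM compound solution in duplicate 384-well imaging plates and fixed in 4% PFA after 18 h. Staining used the 6C4 anti-LBPA antibody, filipin, propidium iodide and CellTracker green, with four 20× images captured per well. MetaXpress segmentation measured integrated LBPA or filipin intensity per cell, across the whole cell or inside LBPA endosomes, and AcuityXpress normalised these into Z-scores.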

HeLa MZ [2] = test: as above
In short: as §1

A431 [3] = test: whole-cell filipin (free cholesterol) integrated intensity, Z-score; higher = more cholesterol staining
In short: as §1

HeLa MZ [4] = test: as above
In short: as §1

A431 [5] = test: filipin (cholesterol) integrated intensity within LBPA endosomes, Z-score; higher = more cholesterol in LBPA endosomes
In short: as §1

HeLa MZ [6] = test: as above
In short: as §1

Compound | LBPA endosome anti-LBPA integrated intensity (z-score) (A431 [1]) | LBPA endosome anti-LBPA integrated intensity (z-score) (HeLa MZ [2]) | whole-cell filipin (z-score) (A431 [3]) | whole-cell filipin (z-score) (HeLa MZ [4]) | filipin (z-score) (A431 [5]) | filipin (z-score) (HeLa MZ [6])
C#C[C@]1(O)CC[C@H]2[C@@H]3CCC4=Cc5oncc5C[C@]4(C)[C@H]3CC[C@@]21C [Danazol] | -0.455 | -0.444 | -0.615 | -0.566 | -0.449 | -0.556
CN1Cc2c(N)cccc2C(c2ccccc2)C1 (stereo not given) [Nomifensine maleate] | -0.419 | 0.114 | -0.627 | -0.396 | -0.47 | -0.516
CC(C)NCC(O)COc1cccc2[nH]ccc12 (stereo not given) [Pindolol] | -0.195 | -0.563 | -0.497 | -0.0997 | -0.329 | -0.129
CCOC(=O)C1=C(C)NC(C)=C(C(=O)OC)C1c1cccc(Cl)c1Cl (stereo not given) [Felodipine] | -0.574 | -0.618 | -0.869 | -0.774 | -0.49 | -0.476
CC[C@H](c1ccc(O)cc1)[C@@H](CC)c1ccc(O)cc1 [Hexestrol] | -0.48 | -0.198 | -0.492 | -0.508 | -0.435 | -0.383
Cc1cccc(C)c1NC(=O)C1CCCCN1C (stereo not given) [Mepivacaine hydrochloride] | -0.256 | 0.0426 | 0.297 | 0.327 | -0.328 | -0.202
CC(C(=O)O)c1ccc2c(c1)[nH]c1ccc(Cl)cc12 (stereo not given) [Carprofen] | -0.569 | -1.21 | -0.098 | -0.307 | -0.398 | -0.538
CN1CCN(c2c(F)cc3c(=O)c(C(=O)O)cn4c3c2SCC4)CC1 [Rufloxacin] | -0.614 | -0.736 | 0.0183 | -0.289 | -0.534 | -0.17
CNC(=C[N+](=O)[O-])NCCSCc1csc(CN(C)C)n1 [Nizatidine] | -0.247 | -0.223 | 0.149 | -0.639 | -0.347 | -0.405
CCOC(=O)C1=C(COCCN)NC(C)=C(C(=O)OC)C1c1ccccc1Cl (stereo not given) [Amlodipine] | 1.97 | 0.223 | 0.774 | 0.736 | 2.32 | 1.8
COc1ccc(-c2ccc(=N)n(CCCC(=O)O)n2)cc1 [Gabazine bromide] | -0.561 | -0.0518 | -0.811 | -0.576 | -0.574 | -0.549
CC(CN(C)C)C(C)(O)Cc1ccc(Cl)cc1 (stereo not given) [Clobutinol hydrochloride] | -0.559 | 0.835 | -0.328 | -0.426 | -0.624 | -0.205
CC=CC(=O)N(CC)c1ccccc1C [Crotamiton] | -0.66 | -1.3 | -0.358 | -0.316 | -0.501 | -0.424
NC(=O)N1c2ccccc2C=Cc2ccccc21 [Carbamazepine] | -0.439 | -0.106 | -0.553 | -0.708 | -0.587 | -0.687
COc1ccc(NS(=O)(=O)c2ccc(N)cc2)nn1 [Sulfamethoxypyridazine] | -0.55 | -1.31 | -0.449 | -0.237 | -0.455 | -0.522
CCC(C)(CN(C)C)OC(=O)c1ccccc1 (stereo not given) [Amyleine hydrochloride] | -0.517 | 0.00392 | -0.884 | -0.337 | -0.528 | -0.471
NS(=O)(=O)c1cc(C2(O)NC(=O)c3ccccc32)ccc1Cl (stereo not given) [Chlorthalidone] | -0.286 | -0.349 | -0.587 | -0.924 | -0.516 | -0.608
CCn1cc(C(=O)O)c(=O)c2ccc(C)nc21 [Nalidixic acid sodium salt] | -0.59 | -0.884 | -0.346 | -0.298 | -0.467 | -0.567
Nc1nnc(-c2cccc(Cl)c2Cl)c(N)n1 [Lamotrigine] | -0.222 | 1.64 | 0.954 | 3.15 | -0.396 | -0.375
CS(=O)(=O)OCCCCOS(C)(=O)=O [Busulfan] | -0.537 | -0.499 | -0.466 | 0.544 | -0.535 | -0.476
